Bioassay records (PubChem BioAssay)
TCR activator – activates T cell receptor signaling | primary human leukocytes, anti-CD3, IL-2 HTRF, 48 h | Potency, µM (top dose mostly 9.22 µM), for inactives: at the top dose activation of IL-2 secretion, usual class: activators | 330,000 tested, under 10 active | AID 504894; further: % of control where 0% means no effect
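Primary human leukocytes incubated 48 hr with anti-CD3 beads plus compound, without co-stimulation. Secreted IL-2 measured by HTRF (europium cryptate/d2 anti-IL-2 pair, 320 nm excitation, 665 nm emission).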
uPA generation – cell surface uPA generation inhibition; Potency, µM (top dose mostly 38.3 µM), without a hit: at the top dose activity change, negative = inhibition, actives largely listed as inhibitors; actives 0.31% (n = 330,000); AID 540303; cell surface uPA generation assay, qHTS; active means well fitted inhibition curve with a large enough effect; inconclusive means small, poorly fitted or top-dose-only effect; inactive means no such curve, though single readings can be large or run the other way; tested in mouse RAW 264.7 cells; further: potency means the concentration at half of the fitted maximal effect; on the % scale 0 is the no-effect control and ±100 the full control effect; nearly all actives have a fitted effect of over 55% in size
ClpP mod – qHTS Assay for Activators of ClpP; purified B. subtilis ClpP, FRET peptide cleavage, 20 min; actives 1.9% (n = 340,000); AID 651965, 2013; ATP-dependent Clp protease proteolytic subunit (Bacillus subtilis (strain 168)), P80244; Potency, µM (titrated, usually from 57.5 µM), for the others: at the top dose activity change, negative = active; active means well fitted falling curve with a large enough effect; inconclusive means small, poorly fitted or top-dose-only effect; inactive means no such curve, though single readings can be large or run the other way; further: potency means the concentration at half of the fitted maximal effect; the source files actives as falling curves though it sought activators and does not explain the sign; nearly all actives have a fitted effect of over 65% in size
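FRET quenching reversal measured ClpP activation: 10 microg/mL B. subtilis ClpP at pH 8 with the FRET-FV decapeptide, read at 430 nm after 320 nm excitation. The 20-min minus 0-min signal was scaled between DMSO/no-enzyme wells and ADEP (5.8 microM final).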
Sfp PPTase inh – blocks B. subtilis Sfp PPTase activity; Q9F4F7; AID 1490; actives 3.5% (n = 310,000); Potency, µM, for inactives: largest response in the series, negative = inhibition, usual class: inhibitors; Biochemical Sfp PPTase activity, qHTS;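 further: the enzyme is Sfp with the accession as filed and its product quenches rhodamine fluorescence; potency means the concentration at half of the fitted maximal effect; 0% = enzyme reaction without inhibitor and -100% = no enzyme wells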
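Fluorescence-quenching assay with 15 nM Sfp, 5 uM rhodamine-CoA and 12.5 uM BHQ-2-labelled ybbR peptide in pH 7.6 Hepes/MgCl2 buffer. Enzyme was pre-incubated with compound for 15 min at room temperature. Rate was taken from the 30-min fluorescence change (525/598 nm).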
Starred values were filed as active, the others as inactive; ? = inconclusive; . = not tested or not shown; ! = not active in a repeat; [ ] = another dose, or the depositor's remark. This is a sample that favours compounds with a hit; in the whole collection about 4.2% have one here. Unless noted, the call rests on the fitted dose curve; in most records, active means well fitted curve in the direction sought with a large enough effect; inconclusive means small, poorly fitted or top-dose-only effect, or another doubt; inactive means no such curve, though single readings can be large; an effect the other way counts as inactive or inconclusive.

SMILES	TCR activator	uPA generation	ClpP mod	Sfp PPTase inh
Cc1ccc([C@@H]2[C@@H]3C(=O)N(C)C(=O)[C@@H]3[C@]3(C)C(=O)N(Cc4ccc(-c5ccccc5)cc4)CC(=O)N23)o1	-6.4%	8.1%	-2.3%	50.1µM*
O=C(NCc1ccco1)Nc1cccs1	5.2%	-2.4%	1.5%	17.8µM*
O=C(NCCc1ccc(Cl)cc1)c1ccc(CSCc2cccc(Cl)c2)o1	.	.	-0.7%	.
COc1ccc(Br)cc1CNC(=O)c1cc(=O)[nH]c2ccc(S(=O)(=O)N3CCCCC3C)cc12 (configuration not stated)	.	.	24.1%	.
COc1cc(C(=O)N/N=C/c2ccc3c(c2)c2ccccc2n3C)ccc1O	-1.8%	-12.1%	28.2µM*	11.9%
N#Cc1c2c(c(NCCCN3CCOCC3)n3c1nc1ccccc13)CCC2	5.6%	9.7%	31.6µM*	15.1%
Nc1n[nH]c2c1C1(CCCCC1)Cc1ccccc1-2	1.9%	2.0%	-8.2%	-7.8%
O=C(Cn1c(=O)n(-c2ccccc2)c(=O)c2c3c(sc21)CCC3)c1ccc(Br)cc1	.	.	-5.2%	.
CCCc1nn2c(=O)cc(COC(=O)c3cccc(NC(=O)c4ccc(OCC)cc4)c3)nc2s1	.	.	4.8%	.
CCC(=O)NC(c1ccc(OC)c(OC)c1)c1cc(Cl)c2cccnc2c1O (configuration not stated)	1.7%	2.5%	3.7%	56.2µM*
O=C(NCc1ccc2c(c1)OCO2)O[C@@H]1C(=O)c2cc(Br)ccc2O[C@H]1c1ccc2c(c1)OCO2	.	.	.	-11.8%
O=C1C=C(c2ccccc2)C(=O)N1Nc1ccccc1	-0.8%	-19.9%	2.0%	10µM*
CCc1nn(C)c(-c2n[nH]c(=S)n2N)c1Cl	0.2%	-1.9%	-1.7%	44.7µM*
CCOC(=O)C1CCCN(C(=O)c2cncc(Br)c2)CC1 (configuration not stated)	.	.	1.0%	.
COc1ccc(CCN2C(=O)NC(NS(=O)(=O)c3ccccc3)(C(F)(F)F)C2=O)cc1OC (configuration not stated)	-6.6%	0.1%	.	9.3%
O=S(=O)(c1ccc(Br)s1)N1CCN(c2ccc(F)cc2)CC1	0.0%	2.8%	.	50.1µM*
CCc1ccc(S(=O)(=O)c2cn(C)c3ccc(C)cc3c2=O)cc1	.	.	-2.5%	.
Cc1ccc(Cn2c(SCC(C)C)nc3c2c(=O)[nH]c(=O)n3C)cc1	2.4%	-3.6%	-0.3%	35.5µM*
COc1cccc(C=Nc2ccccc2C(=O)Nc2ccccc2)c1O	-4.4%[46.1 µM]	-3.5%	22.4µM*	-4.8%
O=C(CCl)N=c1sccn1Cc1cccc2ccccc12	2.6%	0.224µM*	-1.2%	-8.7%
O=C(c1ccc2c(c1)OCO2)C1CCCN(Cc2cccn2-c2cccnc2)C1 (configuration not stated)	1.3%	10.7%	35.5µM*	7.5%
Cc1ccccc1C(=O)OCc1cc(=O)n2nc(C3CC3)sc2n1	.	.	-2.7%	.
Cc1ccc(CNS(=O)(=O)c2ccc(-c3cnc(C4CC4)o3)cc2)cc1	-3.6%	0.1%	4.4%	1.3%
COC(=O)c1ccc(NC(=S)NC(=O)c2c(Cl)cnn2C)cc1	9.5%[46.1 µM]	-0.5%	.	50.1µM*
Cc1ccc(N2C(=O)C(CN3CCCCC3)C2c2ccccc2)cc1 (configuration not stated)	3.7%	.	15.8µM*	5.9%
SMILES	TCR activator	uPA generation	ClpP mod	Sfp PPTase inh
COC(=O)c1cn(CC(=O)N2CCCCCC2)c2ccccc12	-3.0%	-6.0%	-1.2%	0.9%
CCOC(=O)/C(C#N)=C1\SS/C(=C(/C#N)C(=O)OCC)S1	.	.	.	10µM*
Cn1cc(-c2nc3cnc(N4CCNCC4)nc3n(Cc3ccc(F)cc3)c2=O)c2ccccc21	.	.	.	20µM*
O=[N+]([O-])c1ccccc1CN1CCN(Cc2ccccn2)CC1	8.2%	2.7%	.	50.1µM*
O=C(Cc1c(O)c2ccccc2[nH]c1=O)NC1CCCCCCC1	-6.2%	.	31.6µM*	0.3%
CC1(C)CC(=O)C([N+](=O)[O-])=C(NCCCC(=O)O)C1	-7.4%[46.1 µM]	31.4%	14.1µM*	?
Cc1nc(NS(=O)(=O)c2ccccc2)sc1NC(=O)Nc1ccccc1	7.0%	1.4%	.	44.7µM*
COc1ccc(-n2nc(C(=O)Nc3ccc(Cl)cn3)c3c4ccccc4n(C)c3c2=O)cc1Cl	.	.	-11.1%	.
Cc1ccc(C)n1-c1ccc(N(C)C)cc1	1.7%	-7.2%	-0.8%	39.8µM*
Cc1ccc(C)c(C(=O)CN2C(=O)c3ccccc3C2=O)c1	-1.9%	-4.8%	.	7.7%
COc1ccc(Cc2noc(CN3CCCC(OCc4ccccn4)C3)n2)cc1OC (configuration not stated)	1.6%	-3.0%	.	-1.1%
COc1ccc(CNC(=O)C/C(C)=N/NC(=O)c2cc(OC)cc(OC)c2)cc1	.	.	.	10.0%
O=C1C(=O)N(CCCN2CCOCC2)C(c2ccc(F)cc2)/C1=C(/O)c1ccccc1 (configuration not stated)	9.0%	3.6%	0.8%	3.9%
COc1ccc(CN(C)CCc2ccccn2)cc1OC	3.5%[46.1 µM]	5.2%	-0.2%	50.1µM*
CC1CCc2c(sc(NC(=O)COC(=O)c3ccccc3NCc3ccco3)c2C#N)C1 (configuration not stated)	-10.2%	.	12.6µM*	-5.7%
COc1ccc(CN2C(=O)C(CC(=O)NCCc3ccccn3)CC(C(=O)N3CCCCCC3)=C2C)cc1 (configuration not stated)	.	.	1.2%	.
COc1ccccc1N1CCN(Cc2cc(Br)c(O)c3ncccc23)CC1	4.8%	2.82µM*	-1.9%	16.9%
Cc1cccnc1NC(=S)NC(=O)c1cccs1	3.0%	.	13.9%	79.4µM*
O=C1C(Nc2ccccc2)=C(N2CCCCC2)C(=O)c2ccccc21	0.0%	-4.7%	9.8%	-0.9%
CC(=O)C1=C(C)NC(SCC(=O)Nc2nccs2)=C(C#N)C1c1ccccc1Cl (configuration not stated)	6.3%[46.1 µM]	-12.6%	28.2µM*	-28.6%
CCCn1c(SCC(=O)NC(=O)NCc2ccco2)n[nH]c1=O	.	.	.	22.4µM*
CCOC(=O)c1c(NC(=O)/C=C/c2ccccc2)sc2c1CCCC2	.	.	-0.4%	.
COc1cccc(NC(=O)CN(C)C(=O)C(Sc2ccccc2)c2ccccc2)c1 (configuration not stated)	.	2.3%	28.2µM*	.
Cc1ccc(C)c(NC(=O)CSc2nnc(CSc3nc(C)cc(C)n3)n2Cc2ccco2)c1	2.2%	2.0%	-2.8%	44.7µM*
O=C(NCc1ccccc1)Nc1cccn(Cc2ccccc2)c1=O	-3.1%[46.1 µM]	-2.2%	25.1µM*	17.1%
COCCN=C1Sc2nc3ccc(C)cc3cc2CN1Cc1cccs1	-5.7%	-5.4%	.	22.4µM*
OCCN1CCN(C(c2ccccc2Cl)c2sc3nc(-c4ccco4)nn3c2O)CC1 (configuration not stated)	.	.	-1.6%	.
CCCCN(C(=O)c1cc(S(=O)(=O)N2CCOCC2)ccc1Cl)c1c(N)n(CC(C)C)c(=O)[nH]c1=O	-3.1%	-1.1%	0.9%	.
